Unmarked numbers belong to inactive results.
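Also: TDF is a line of transformed human dermal fibroblasts of mesenchymal origin.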

In this test the test system is HCC1569. The test can be described thus: H1.0 immunofluorescence intensity relative to DMSO (% of DMSO); higher = stronger H1.0 induction, active = 140 or more. Particulars: concentration: 10 µM; 24 h. Summed up:
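H1.0 nuclear intensity or cell number is stated as percent of the plate control, based on the median of replicates, and HCC1569 values were smoothed for positional effects. These came from HCC1569 and TDF cells treated with compounds at 10 µM for 24 h at 37 °C in triplicate, then fixed in 3.7% formaldehyde and stained with a rabbit anti-H1.0 antibody, an AlexaFluor 647 secondary and DAPI.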
Regarding `COc1ccc(-n2[nH]c3c(cnc4ccccc43)c2=O)cc1` [2-(4-methoxyphenyl)-1H-pyrazolo[4,3-c]quinolin-3(2H)-one], the H1.0 immunofluorescence intensity is 93.6.

As for `CC(NC(=O)CCc1nc(=O)c2ccccc2[nH]1)c1ccccc1` (stereo not drawn), the H1.0 immunofluorescence intensity was 105.

In the case of `CC(=O)NC1C(N=C(N)N)C=C(C(=O)O)OC1C(O)C(O)CO` (stereo not drawn), the H1.0 immunofluorescence intensity is 99.

Turning to `O=C(O)Cc1c[nH]c2ccc(O)cc12` [5-Hydroxyindolacetic acid], the H1.0 immunofluorescence intensity is 97.9.

On to `NCCCC(=O)O`, for which the H1.0 immunofluorescence intensity was 96.5.

On to `COc1ncnc(NS(=O)(=O)c2ccc(N)cc2)c1OC` [Sulfadoxine], for which the H1.0 immunofluorescence intensity was 89.2.

As for `CC(=O)OC1(C(C)=O)CCC2C3CC(C)C4=CC(=O)CCC4(C)C3CCC21C` (stereo not drawn) [Medroxyprogesterone 17-Acetate], the H1.0 immunofluorescence intensity is 89.3.

In the case of `CC(=O)Oc1ccc(C(c2ccc(OC(C)=O)cc2)c2ccccn2)cc1` [Bisacodyl], the H1.0 immunofluorescence intensity is 125.

For `NS(=O)(=O)c1cc2c(cc1Cl)NC=NS2(=O)=O` [Chlorothiazide], the H1.0 immunofluorescence intensity was 94.

For the molecule `CC(C=CC1(O)C(C)=CC(=O)CC1(C)C)=CC(=O)O` (racemic), the H1.0 immunofluorescence intensity is 88.1.

On to `CC(C)CC(NC(=O)C(Cc1ccccc1)NC(=O)c1cnccn1)B(O)O` (stereo not drawn) [Bortezomib], for which the H1.0 immunofluorescence intensity was 59.7.

Consider `CC1OC(OCC2OC(Oc3cc(O)c4c(c3)OC(c3ccc(O)c(O)c3)CC4=O)C(O)C(O)C2O)C(O)C(O)C1O` (stereo not drawn) [Eriocitrin], for which the H1.0 immunofluorescence intensity was 84.

In the case of `CC(C)NCC(O)c1ccc2ccccc2c1.Cl` (stereo not drawn) [Pronethalol.HCl], the H1.0 immunofluorescence intensity was 102.

In the case of `C[C@@H](c1nc(-c2ccc(C#N)cc2)cs1)[C@](O)(Cn1cncn1)c1ccc(F)cc1F`, the H1.0 immunofluorescence intensity is 129.

Regarding `CCN(c1nc(N)c(C(=O)N=C(N)N)nc1Cl)C(C)C` [5-(N-Ethyl-N-isopropyl)amiloride], the H1.0 immunofluorescence intensity is 91.

Turning to `Cn1cnc2c(F)c(Nc3ccc(Br)cc3Cl)c(C(=O)NOCCO)cc21`, the H1.0 immunofluorescence intensity is 98.8.

In the case of `CN(C)CCC=C1c2ccccc2CCc2ccccc21.Cl` [Amitriptyline.HCl], the H1.0 immunofluorescence intensity is 123.

As for `C=C1CCC2OC2(C)CCC2C1CC2(C)C` (stereo not drawn) [Caryophylline], the H1.0 immunofluorescence intensity is 91.3.

Take `CCOC(=O)[C@H](CCc1ccccc1)N[C@@H](C)C(=O)N1CCC[C@H]1C(=O)O.O=C(O)C=CC(=O)O`: the H1.0 immunofluorescence intensity was 100.

On to `CCOc1ccc(C(Nc2ccccn2)c2ccc3ccc(C)nc3c2O)cc1C` (stereo not drawn), for which the H1.0 immunofluorescence intensity is 115.

As to `COc1ccc2c(c1OC)C(=O)OC2C1c2c(cc3c(c2OC)OCO3)CCN1C.Cl` (stereo not drawn) [Noscapine hydrchloride], the H1.0 immunofluorescence intensity was 96.5.

In the case of `CC(=O)NCCOC(=O)[C@H](Oc1cccc(C(F)(F)F)c1)c1ccc(Cl)cc1`, the H1.0 immunofluorescence intensity is 104.

Regarding `Cn1cc(C=C2C(=O)Nc3ccc(S(N)(=O)=O)cc32)c2ccccc21` [Syk Inhibitor], the H1.0 immunofluorescence intensity is 132.

Take `CC(=O)OC1CC2(C)C(CC(O)C3C4(C)CCC(O)C(C)C4CCC32C)C1=C(CCC=C(C)C)C(=O)[O-].[Na+]` (stereo not drawn) [Fusidic acid sodium]: the H1.0 immunofluorescence intensity is 83.5.

In the case of `COc1cc(OC)cc(C(CNc2ncnc3c2ncn3C2OC(CO)C(O)C2O)c2ccccc2C)c1` (stereo not drawn), the H1.0 immunofluorescence intensity was 100.

Take `Oc1cc2c(c(Cl)c1O)CCNCC2c1ccccc1` (stereo not drawn): the H1.0 immunofluorescence intensity was 105.

Regarding `O=[N+]([O-])c1ccc(Nc2nc(N3CCOCC3)nc(N3CCOCC3)n2)cc1`, the H1.0 immunofluorescence intensity is 102.

On to `CCOC(=O)C1=C(COCCN)NC(C)=C(C(=O)OC)C1c1ccccc1Cl` (stereo not drawn) [Amlodipine], for which the H1.0 immunofluorescence intensity is 106.

For the molecule `C=C1C(=O)OC2C1CCC(C)=CCCC1(C)OC21` (stereo not drawn) [Parthenolide], the H1.0 immunofluorescence intensity was 149 (active).

For the molecule `O=C(Nc1cccc(C(F)(F)F)c1)Nc1cc(S(=O)(=O)NC2CC2)ccc1-c1ccsc1`, the H1.0 immunofluorescence intensity was 130.

Take `Cl.c1ccc(-n2c(C3=NCCN3)cc3ccccc32)cc1`: the H1.0 immunofluorescence intensity is 101.

As to `O=c1c2ccccc2[nH]c(=S)n1CCN1CCC(=C(c2ccc(F)cc2)c2ccc(F)cc2)CC1` [Diacylglycerol Kinase Inhibitor II], the H1.0 immunofluorescence intensity is 94.1.

As for `COc1cc2nccc(Oc3ccc(NC(=O)NC4CC4)c(Cl)c3)c2cc1C(N)=O`, the H1.0 immunofluorescence intensity was 122.

(Values after the supplement of paper PMC7156485.)
